From PubChem BioAssay AID590 (National Center for Advancing Translational Sciences (NCATS), 2007)
Screen size: about 59,000 compounds; about 6,500 (11%) were called active. Roughly 15% stayed inconclusive and do not appear here. Rule as the data show it: active = max dye-equivalent concentration above about 10 nM; inconclusive = mostly about 1.1 nM to 9.6 nM; inactive = weaker than that. Many of the other results were omitted from the sample, so actives are more common in it than they were.

test: qHTS Assay for Spectroscopic Profiling in A350 Spectral Region; conditions: Compound autofluorescence, 340/450 nm, Alexa 350 dye-equivalents; hits give high values

| Structure (SMILES) | max dye-equivalent concentration |
| --- | --- |
| CC(C)=C(NC(=O)c1ccco1)C(=O)NCCc1nc2ccccc2[nH]1 | inactive |
| Cn1c(-c2ccc(F)cc2)cnc1SCC(=O)NCc1ccco1 | inactive |
| CC(=O)NS(=O)(=O)c1ccccc1 | inactive |
| CCOC(=O)CNC(=O)CSc1nnc(-c2cccc(OC)c2)n1CC | inactive |
| COc1ccc(OCCCC(=O)Nc2nnc(C3CCCO3)s2)cc1 (stereo not drawn) | inactive |
| CCOC(=O)c1cnc(SCC(=O)NCc2ccco2)nc1N | inactive |
| Clc1ccc(C(c2ccc(Cl)cc2)n2cc[n+](C[C@@H](OCc3ccc(Cl)cc3Cl)c3ccc(Cl)cc3Cl)c2)cc1 | inactive |
| COc1ccc(-c2nc(-c3ccccc3)no2)c(OC)c1 | inactive |
| CC1CCCCC1NC(=O)CCS(=O)(=O)c1cccc2nonc12 (stereo not drawn) | inactive |
| O=C(Cn1c(-c2ccccn2)nc2ccccc21)NCCN1CCOCC1 | inactive |
| CC(=O)c1c(N)n(C)c(=O)n(C)c1=O | inactive |
| CC(C)N1C(=O)C2C(C(=O)NC3CCCCC3)C3C=CC2(O3)C1C(=O)NC1CCCC1 (stereo not drawn) | inactive |
| COc1cccc(N2CC(C(=O)Nc3c(C)cccc3C)CC2=O)c1 (stereo not drawn) | 19 nM (active) |
| CC1=C2C(=O)OC(c3ccoc3)C2(C)CCC1 (stereo not drawn) | inactive |
| CC(C)(CSc1nncn1/N=C/c1ccco1)NS(=O)(=O)c1ccc(Cl)cc1 | inactive |
| CCn1c(=N)c(C(=O)NCCCOC)cc2c(=O)n3cccc(C)c3nc21 | 20000 nM (active) |
| CCOC(=O)Cn1c(SC)nc2sc3c(c2c1=O)CC(C)(C)OC3 | inactive |
| CC(C[N+](C)(C)C)OC(N)=O (stereo not drawn) | inactive |
| COc1ccccc1CNc1ccnc(-c2c(C)noc2C)n1 | inactive |
| c1ccc(-c2[nH]ncc2-c2nc3ccccc3[nH]2)cc1 | inactive |
| CC(C)C(c1nnnn1C1CCCC1)N1CCN(c2ccccc2F)CC1 (stereo not drawn) | inactive |
| CCCN1Cc2cccc(C(=O)NCc3ccccc3)c2C1=O | inactive |

| Structure (SMILES) | max dye-equivalent concentration |
| --- | --- |
| O=C(Nc1cccc(F)c1)N1CCC2(CC1)CCN(S(=O)(=O)c1ccccc1)CC2 | inactive |
| CCOc1ccc2nc(N3CCCN(C(=O)Nc4ccccc4C)CC3)c(C#N)cc2c1 | 16 nM (active) |
| CC(C)NC(=O)CCCn1c(=S)[nH]c2cc3c(cc2c1=O)OCO3 | inactive |
| Cc1ccccc1CSc1nnc(-c2ccccn2)n1N | inactive |
| Cc1cc(C(=O)OCC(=O)NCc2ccco2)c(C)n1-c1ccccc1 | inactive |
| CCCSc1nc2c(c(=O)n(C)c(=O)n2C)n1Cc1ccc(C)cc1 | inactive |
| Cn1c(=O)c(-c2ccccc2)nc2cnc(N3CCNCC3)nc21 | 320 nM (active) |
| CCCOC(=O)Cc1c(O)c2ccccc2[nH]c1=O | inactive |
| COc1ccccc1N1CCN(C(=O)c2cc(-c3ccc(Cl)c(Cl)c3)on2)CC1 | inactive |
| CCOc1cc(CO)ccc1OCC(=O)N1CCCCC1 | inactive |
| O=C1C2(c3ccccc3)CN(CCCO)CC1(c1ccccc1)CN(CCCO)C2 | inactive |
| CC(Sc1nncs1)C(=O)NCc1ccc2c(c1)OCO2 (stereo not drawn) | inactive |
| COc1cccc(Oc2ccc(N)cc2)c1 | inactive |
| O=C(c1ccncc1)N1CCC2(CCN(Cc3cc(C(F)(F)F)cc(C(F)(F)F)c3)CC2)CC1 | inactive |
| Cc1ccc(C(c2nnnn2CS(=O)(=O)c2ccc(C)cc2)N2CCC(C(N)=O)CC2)cc1 (stereo not drawn) | inactive |
| Cc1nc2nc(SCC(=O)NCc3ccco3)nn2c(C)c1Cc1ccccc1 | inactive |
| CCCCC(CCC(=O)Nc1ccc(C(=O)OCC)cc1)C(=O)O (stereo not drawn) | inactive |
| CCOc1cccc(-c2nnc3sc(COc4ccc(OC)cc4)nn23)c1 | inactive |
| Cc1nc2cnc(N3CCN(C)CC3)nc2n(C[C@H]2CCCO2)c1=O | 59 nM (active) |
| CC(=O)c1c(C)n(-c2ccc(N(C)C)cc2)c2ccc(OCC(N)=O)cc12 | inactive |
| Cc1cc(Cl)c(S(=O)(=O)Nc2ccc3c(c2)OCCO3)cc1OCC(N)=O | inactive |
| CC(C)NC(=O)N1CCCC2(CCN(C(=O)c3cccn3C)CC2)C1 | inactive |

| Structure (SMILES) | max dye-equivalent concentration |
| --- | --- |
| CCCCC(=O)Nc1ccc2c(c1)OCCO2 | inactive |
| CS(=O)(=O)N(C(=O)NC(=O)NC1CCS(=O)(=O)C1)C1CCCCC1 (stereo not drawn) | inactive |
| CCOC(=O)c1c(C)[nH]c(C(=O)NCc2ccccc2OC)c1C | inactive |
| CC(=O)Oc1cccc(N2C(=O)CC(Nc3ccc(N4CCOCC4)cc3)C2=O)c1 (stereo not drawn) | inactive |
| CS(=O)(=O)c1ccc2nc(NC(=O)CN3CCCCCC3)sc2c1 | inactive |
| CCOC(=O)N1CCN(C(=O)C2CCN(S(C)(=O)=O)CC2)CC1 | inactive |
| Cc1cc(C)n(-c2nc(SCC(=O)N3CCCC3)c3c4c(sc3n2)CCCC4)n1 | inactive |
| Cc1ccc(S(=O)(=O)c2c(N)n(C)c3nc4ccccc4nc23)cc1 | 3600 nM (active) |
| CC(=O)NC(C)c1nc2ccccc2n1Cc1ccccc1F (stereo not drawn) | inactive |
| O=C(Nc1ccc(-c2nnc(-c3ccccc3)o2)cc1)c1ccc(Br)o1 | 68 nM (active) |
| CCCCOc1ccccc1/C=c1/sc2nc(-c3oc4ccccc4c3C)nn2c1=O | inactive |
| O=C(Nc1ccccc1F)C1C2C=CC3(O2)C1C(=O)N(c1cccnc1)C3C(=O)NC1CCCCC1 (stereo not drawn) | inactive |
| CCc1nc2oc3ccccc3c(=O)c2c(=O)n1Cc1ccc(OC)cc1 | inactive |
| CCn1c(SCC(=O)NCC2CCCO2)nc2cc(S(=O)(=O)N3CCCCC3)ccc21 (stereo not drawn) | inactive |
| Cc1ccc(-c2nc(COC(=O)c3c(C)noc3C)cs2)cc1 | inactive |
| Cc1cccc(C(=O)Nc2ccc(CC(=O)O)cc2)c1 | inactive |
| O=C(Cn1cc(C(=O)c2cccs2)c2ccccc21)NCc1cccs1 | 25 nM (active) |
| Cc1cc(C)c2[nH]c(=O)c(C(c3nnnn3Cc3ccc4c(c3)OCO4)N3CCCC3)cc2c1 (stereo not drawn) | inactive |
| COc1ccccc1-c1cc(NCc2cccs2)ncn1 | inactive |
| CC1(C)Cc2c(C#N)c(SCc3nc4ccccc4[nH]3)nc(N3CCOCC3)c2CO1 | 23 nM (active) |
| CN1C(=O)c2ccc(NC(=O)c3c(F)c(F)c(F)c(F)c3F)cc2C1=O | 110 nM (active) |
| COc1ccc(N2CCN(C(=O)CSc3nnc4ncccn34)CC2)cc1 | inactive |

| Structure (SMILES) | max dye-equivalent concentration |
| --- | --- |
| CS(=O)(=O)N1CCC[C@@]2(CCN(c3ccncc3)C2)C1 | inactive |
| Cc1ccc(F)cc1NC(=O)c1cccc(N(C)C)c1 | inactive |
| O=C(c1ccc2c(c1)OCCO2)C1CCN(S(=O)(=O)c2cccc(F)c2)CC1 | 12 nM (active) |
| Fc1ccc2[nH]c3c(N4CCSCC4)ncnc3c2c1 | 13 nM (active) |
| COc1ccc(OCC(=O)N2CCN(C(=O)c3cccs3)CC2)cc1 | inactive |
| N#Cc1c2c(c(-c3ccccc3)[nH]c1=O)CCCC2 | 20 nM (active) |
| CC(C)(C)OC(=O)c1c(N)n(CCCN2CCCC2=O)c2nc3ccccc3nc12 | 9100 nM (active) |
| COC(=O)c1ccccc1NC(=O)CN(Cc1ccccc1)S(C)(=O)=O | inactive |
| COc1ccc2oc(=O)c(C(=O)N3CCN(c4ccccc4F)CC3)cc2c1 | 41 nM (active) |
| COC(=O)c1ccc(C2C3=C(Nc4nnnn42)c2ccccc2OC3)cc1 (stereo not drawn) | 74 nM (active) |
| Cc1ccc(OCC(=O)Nc2ccc(-c3nnc(-c4ccco4)o3)cc2)cc1 | inactive |
| COc1cc2cc(CN(CCN3CCCC3)C(=O)Nc3ccccc3Cl)c(=O)[nH]c2cc1OC | 310 nM (active) |
| Cc1cccc(CNc2cc(-c3ccccc3Cl)ncn2)c1 | inactive |
| O=C(Cn1c(=S)nc2ccccn21)N1CCc2ccccc2C1 | inactive |
| CCOC(=O)c1cc(-c2ccc(Cl)s2)nc2c1c(C)nn2C | 240 nM (active) |
| Cc1ccc(S(=O)(=O)N2CCN(C(=O)CCC(=O)NC3CCCc4ccccc43)CC2)cc1 (stereo not drawn) | inactive |
| CC(C)NC(=O)N1CC[C@@]2(CCCN(C(=O)c3cccn3C)C2)C1 | inactive |
| CCc1ccccc1NC(=O)CSc1nnc([C@@H](NC(=O)OC(C)(C)C)C(C)C)o1 | inactive |
| Cc1ccc(CNC(=O)C2CCCN(S(C)(=O)=O)C2)cc1 (stereo not drawn) | inactive |
| CCn1cc(C(=O)NCc2ccc(OC)cc2OC)c(=O)c2ccc(C)nc21 | inactive |
| CN1CCN(S(=O)(=O)c2ccc(NC(=O)C3CCCO3)cc2)CC1 (stereo not drawn) | inactive |
| CC(=O)N1CCN(C(=O)c2cccc(S(=O)(=O)Nc3ccc(C)cc3)c2)CC1 | inactive |

| Structure (SMILES) | max dye-equivalent concentration |
| --- | --- |
| Cc1ccsc1CNn1cnnc1SCc1ccccc1F | inactive |
| Cn1c(=O)[nH]c(=O)c2c1nc(Br)n2CCCCSc1nc2ccccc2o1 | inactive |
| CCN(CC)S(=O)(=O)c1cccc(C(=O)NCC(=O)OCC(=O)NCc2ccccc2)c1 | inactive |
| CCOC(=O)CSc1nnc(CNc2ccc(F)cc2)o1 | inactive |
| O=C(Nc1cnccn1)c1cccnc1 | inactive |
| Cc1ccc(-c2noc(CSc3nnc(-c4ccccc4)n3C)n2)cc1 | inactive |
| CCOP1(=O)C=C(C(C)(C)C)OC1c1ccc(F)cc1 (stereo not drawn) | inactive |
| CCOc1cccc(NC(=O)C2CCCN(S(=O)(=O)c3ccc(OC)cc3)C2)c1 (stereo not drawn) | inactive |
| Cc1cc2c(cc1C)NC(c1ccccn1)C1=C(CC(C)(C)CC1=O)N2 (stereo not drawn) | inactive |
| COc1ccc2[nH]cc(CCNc3cc(-c4ccccc4CN(C)C)ncn3)c2c1 | inactive |
| CCCn1c(C(O)c2cc(OC)ccc2OC)nc2ccccc21 (stereo not drawn) | inactive |
| COc1ccc(CNC(=O)c2cc3c(=O)n4ccccc4nc3n(CC3CCCO3)c2=N)cc1 (stereo not drawn) | 290 nM (active) |
| Cc1ccccc1CSc1nnc(-c2cccnc2)n1N | inactive |
| C=CCNc1nnc(C)c2ccccc12 | inactive |
| CC(C)Cc1ccc(S(=O)(=O)N2CCN(C(=O)c3ccco3)CC2)cc1 | inactive |
| CN(C(=O)CSc1nnnn1-c1ccccc1)C1CCCCC1 | inactive |
| Cc1nc2cnc(N3CCNCC3)nc2n(CCc2ccccc2)c1=O | 60 nM (active) |
| CCN1CCN(C(=O)CN(C)S(=O)(=O)c2ccc(OC)cc2)CC1 | inactive |
| COC(=O)c1nc(NC(=O)c2ccc(Cl)cc2)n[nH]1 | inactive |
| Cc1nn2c3cc(N4CCOCC4)ccc3nc2c2ccccc12 | inactive |
